# TbPYK inhibitor = T. brucei pyruvate kinase inhibition | Q57TT1 | TbPYK enzyme, Kinase-Glo Plus ATP luminescence, 45 min | Potency, µM (titrated, usually from 76.8 µM), for inactives: at the top dose activity, negative = inhibition, most hits filed as inhibitors | 410,000 compounds, 0.12% hits | AID 624173; note: potency is the fitted concentration of half-maximal effect; % is set by controls: 0 for no effect and ±100 for the full control effect; nearly all actives have a fitted effect of over 50% in size
#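 Activity of T. brucei pyruvate kinase was followed by Kinase-Glo Plus luminescence after the enzyme reacted 45 min at room temperature with 130 uM ADP (final) and substrate. Test compounds were added before ADP at multiple concentrations.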
# CHX counter = affects cycloheximide protein synthesis inhibition readout, counter-screen; cell reporter, cycloheximide protein synthesis inhibition counterscreen; max response, %; 300,000 compounds, 12% hits; in the data active = max response mostly above about 13%, no sharp cut-off; inactive = mostly below about 14%; note: read at 38.3 µM for the half of the compounds with a filed dose; 0% is about no effect
# RE007 growth inh = less growth of the S. pombe RE007 Vpr strain | Potency, µM (highest dose often 92.2 µM), for the others: at the highest dose activity change, negative = less growth, most hits filed as inhibitors | AID 651644 | 360,000 compounds, 0.21% hits | S. pombe RE007 Vpr strain, BacTiter-Glo ATP luminescence, 24 h; active = well fitted falling curve with a large enough effect; inconclusive = small, poorly fitted or top-dose-only effect; inactive = no such curve, though single readings can be large or run the other way; note: potency is the fitted concentration of half-maximal effect; % is set by controls: 0 for no effect and ±100 for the full control effect; nearly all actives have a fitted effect of over 50% in size
#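 Fission yeast RE007 carrying one integrated HIV-1 vpr copy, seeded at OD 0.01 in PMG+AL medium with 23 nL pinned compound. Grown 24 h at 30 degrees; viability read by BacTiter-Glo luminescence after 5 min.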
# LmPK inhibitor = inhibitors of Leishmania mexicana pyruvate kinase; AID 1721; purified LmPK, Kinase-Glo ATP luminescence, 1 h; Potency, µM (titrated, usually from 57.5 µM), without a hit: at the highest dose activity change, negative = inhibition, most hits filed as inhibitors; Q27686; 290,000 compounds, 0.37% hits; note: potency is the fitted concentration of half-maximal effect; % is set by controls: 0 for no effect and ±100 for the full control effect
# Target sequence (Q27686 whole entry, looked up): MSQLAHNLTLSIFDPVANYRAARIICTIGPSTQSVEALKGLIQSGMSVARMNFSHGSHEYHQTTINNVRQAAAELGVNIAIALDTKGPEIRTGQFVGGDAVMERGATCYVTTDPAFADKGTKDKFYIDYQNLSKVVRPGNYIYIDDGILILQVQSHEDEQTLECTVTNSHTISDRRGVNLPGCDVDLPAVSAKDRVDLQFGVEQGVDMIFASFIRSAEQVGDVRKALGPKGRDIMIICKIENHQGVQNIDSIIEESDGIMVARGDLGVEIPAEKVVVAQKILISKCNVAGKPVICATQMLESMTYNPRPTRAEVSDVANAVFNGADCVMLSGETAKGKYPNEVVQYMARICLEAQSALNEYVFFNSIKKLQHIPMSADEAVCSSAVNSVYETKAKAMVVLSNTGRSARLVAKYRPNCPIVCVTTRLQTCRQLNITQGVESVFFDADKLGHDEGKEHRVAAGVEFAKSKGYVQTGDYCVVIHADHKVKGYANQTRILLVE
#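 Screened at intermediate enzyme activity to detect both inhibitors and activators: LmPK at 0.1 nM, with a 0.5 nM enzyme column as activation reference. PEP 0.5 mM, ADP 0.1 mM; ATP detected by luminescence after 1 h.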
# FBPA Giardia inh = blocks Giardia fructose-bisphosphate aldolase activity | A8B2U2 | purified Giardia FBPA | Potency, µM (titrated, usually from 59.6 µM), for the others: top-dose activity, negative = inhibition, hits mostly inhibitors | 290,000 compounds, 0.71% hits; note: potency is the fitted concentration of half-maximal effect; % is set by controls: 0 for no effect and ±100 for the full control effect; nearly all actives have a fitted effect of over 55% in size
#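 Giardia FBPA (40 nM reagent) was preincubated 10 min at RT with compound (up to 57.5 uM final), then substrate plus GAPDH/TPI/NAD/arsenate coupling system with diaphorase/resazurin was added; resorufin fluorescence (525/598 nm) was read after 20 min.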
# Shiga inhibitor = blocks Shiga toxin action in Vero cells; AID 2315; 290,000 compounds, 9.2% hits; Vero cells, Shiga toxin protein synthesis inhibition reporter; inhibition, % at 38.7 µM; in the data active = inhibition mostly above about 28%, no sharp cut-off; inactive = mostly below about 43%; note: 0% is about no effect
# An asterisk follows results filed as active; ? = inconclusive; nt = no result given; + = active, no number; [ ] = another dose, or the depositor's remark. The sample as a whole holds a higher share of hits than the screen did. Unless noted, calls come from the whole dose curve; as a rule, active = well fitted curve in the direction sought with a large enough effect; inconclusive = small, poorly fitted or top-dose-only effect, or another doubt; inactive = no such curve, though single readings can be large; an effect the other way counts as inactive or inconclusive.
SMILES,TbPYK inhibitor,CHX counter,RE007 growth inh,LmPK inhibitor,FBPA Giardia inh,Shiga inhibitor
COc1ccc(Cl)cc1NC(=O)Cn1c(=O)c(-c2ccccc2NC(C)=O)nc2ccccc21,-3%,nt,nt,nt,nt,nt
COc1cc2cc(CN(CCc3ccccc3C)C(=S)NCCCN(C)C)c(=O)[nH]c2cc1OC,-7%,-2,4%,4%,9%,-14
Cn1c(-c2ccccc2)cnc1NCc1ccc(F)cc1,5%,24*,-11%,-4%,17%,39
Cc1cc(=O)n(Cc2c(F)cccc2Cl)c2c1c(C)nn2C,-1%,nt,nt,nt,nt,nt
CN(C)c1ncc2nc(-c3ccccc3)c(=O)n(CCc3ccccc3)c2n1,nt,nt,nt,nt,0%,nt
FC(F)(F)c1ccccc1-c1nccc(-n2ccnc2)n1,nt,nt,nt,nt,-13%,nt
Cn1cc(SCC(=O)N2CCN(c3ccccc3)CC2)c2ccccc21,?,-9,-10%,10%,-6%,-5
CCCCCCCCCCCCCCC/C=C/[C@@H](O)[C@H](NC(=O)CCCCCCCCCCCCC)OC (tested in a mixture with another compound),nt,nt,nt,nt,-4%,nt
O=C(COc1ccccc1)Nc1ccc2oc(=O)ccc2c1,-5%,23*,4%,4%,10%,52*
O=C(Nc1cc(-c2nc3cc(Cl)ccc3o2)ccc1Cl)c1cccc2ccccc12,-6%,nt,nt,nt,nt,nt
Cc1cnc(C(=O)Nc2ccc(F)cc2)cn1,-5%,53*,-18%,?,5%,99*
COC(=O)Nc1nc2ccc(Br)cc2s1,-14%,16,-9%,-4%,4%,26
CC(C)(C)NC(=O)Nc1ccc2nccnc2c1,4%,29*,0%,2%,?,88*
COc1ccc(C2=CC(c3cccc(C)c3)n3nnnc3N2)cc1 (configuration not stated),2%,28*,nt,nt,nt,43
CN[C@H](C)Cc1ccccc1,-10%[157 µM],nt,nt,nt,nt,nt
C[n+]1cc[nH]c1SCC(=O)c1ccc(Cl)cc1,-14%,31*,-14%,?,-13%,63
COc1ccc(-c2coc3cc(OC)cc(O)c3c2=O)cc1,1%,52*,17%,-6%,nt,51*
O=C(Nc1ccc(Br)cc1Cl)c1cnccn1,-8%,19*,4%,-1%,2%,30
O=C(NC(=S)Nc1ccc(CN2CCOCC2)cc1)c1ccc2c(c1)OCCO2,-2%,31*,-29%,3%,-25%,88*
Cc1ccc(OCC(=O)Nc2ccc3c(c2)OCO3)cc1C,4%,25*,14%,-8%,0%,29*
O=[N+]([O-])c1ccc(SCc2ccco2)cc1N1CCOCC1,8%,29*,-25%,0%,-3%,54*
Nc1ccccc1C#Cc1ccc2[nH]ccc2c1,2%,nt,-10%,nt,nt,nt
CCOc1ccc(-n2nc3ccc(N)cc3n2)cc1,3%,36*,-20%,-4%,2%,31*
O=C(NCCc1ccc(F)cc1)c1cc(=O)c2ccccc2o1,0%,25*,24%,13%,4%,30
CCc1ccc(OCC(=O)N2CCc3ccccc32)cc1,0%,35*,-2%,0%,-2%,96*
SMILES,TbPYK inhibitor,CHX counter,RE007 growth inh,LmPK inhibitor,FBPA Giardia inh,Shiga inhibitor
O=C(Nc1ccnn1C1CCN(C(=O)c2cnsn2)CC1)c1cccc(F)c1,-6%,18*,?,2%,0%,16
O=C1NC(c2cccc(Br)c2)=N/C1=C\c1ccco1,1%,70*,-9%,3%,?,86*
C1=C(CCNc2nnnn2-c2ccccc2)CCCC1,-9%,19,-1%,1%,-8%,5
COc1cccc(C(=O)/C=C2\Sc3ccccc3N2C)c1,2%,31*,?,?,?,84*
O=C(c1ccncc1)N1N=C(c2ccc(Cl)cc2)CC1c1ccccc1O (configuration not stated),-23%,45*,-18%,-3%,?,116*
CSc1ncc(C(=O)NCc2ccc(C)cc2)c(C)n1,-5%,nt,nt,nt,nt,nt
CCNC(=S)N1CCN(c2nc(-c3ccc(F)cc3)cs2)CC1,-6%,9.7*,-15%,0%,6%,21
CC(C)CC(NC(=O)C1CCC(C)CC1)C(=O)Nc1ccc2c(c1)OCCO2 (configuration not stated),-3%,44*,8%,10%,-14%,122*
CCc1ccccc1NC(=O)Nc1ccc(F)cc1,1%,14*,-12%,-17%,2%,31
O=C(Nc1ccc(-c2nc3cccnc3s2)cc1)c1ccc(Br)o1,4%,47*,25%,0%,3%,53*
O=C(N/N=C/c1ccco1)c1cc(-c2ccc(Br)s2)[nH]n1,0%,5,10%,8%,-5%,23
COc1ccc(C(=O)NNC(=O)c2ccc(S(=O)(=O)N3CCOCC3)cc2)cc1,2%,-4,9%,-2%,3%,-6
COC(=O)c1cccc(CSc2nc3ccccc3[nH]2)c1,6%,39*,-20%,-17%,-8%,92*
CCN(CC)c1ccc(/C=N/NC(=O)OC)c(O)c1,-7%,55*,-2%,-5%,-24%,64*
Cc1cccc(Cn2c(=O)n(Cc3ccccc3)c(=O)c3c2c2cc(C)ccc2n3C)c1,4%,nt,nt,nt,nt,nt
OC[C@H]1NC[C@@H](O)[C@@H](O)[C@H]1O,nt,nt,nt,nt,0%,nt
Cc1ccccc1C(=O)Oc1ccc(-c2csnn2)cc1,-5%,22*,-1%,4%,0%,21
O=C(Cc1ccccc1)NN=Cc1ccccc1,0%,nt,-14%,nt,nt,nt
O=C(CCC(=O)N1CCCc2ccccc21)N1CCN(S(=O)(=O)c2ccccc2)CC1,-5%,-2,17%,1%,-1%,32
COC(=O)c1c(C)[nH]c(C(=O)/C=C/c2cccc(Cl)c2)c1C,-7%,39*,-8%,-1%,4%,62*
C/C(=N\NC(=S)Nc1ccc(C(C)C)cc1)c1ccc2c(c1)OCO2,-13%,11,-5%,0%,2%,35*
COc1ccc2[nH]c(C(=O)O)c(CCN3C(=O)c4ccc(C(=O)O)cc4C3=O)c2c1,5%,17*,-3%,2%,-6%,24
COc1ccc(C)cc1NC(=O)Nc1nnc(N2CCCCC2)s1,-15%,nt,nt,nt,nt,nt
O=C(/C=C/Nc1ccc(F)cc1)c1ccc(Br)cc1,4%,30*,-15%,-14%,0%,116*
CCCCc1nc2cc(C(=O)N3CCCCC3CCNC(C)=O)ccc2o1 (configuration not stated),-16%,2,-8%,-4%,nt,4

# Source: PubChem BioAssay
